Among the test systems are RPMI-8226 leukemia; OVCAR-8 ovarian; OVCAR-5 ovarian; OVCAR-4 ovarian; SK-OV-3 ovarian; IGROV1 ovarian; OVCAR-3 ovarian; NCI/ADR-RES ovarian; T-47D breast; BT-549 breast; MDA-MB-435 melanoma; SW-620 colon; MCF7 breast; HCT-116 colon; KM12 colon; SR leukemia; HS 578T breast; HCC-2998 colon.
What all share (test): NCI-60 one-dose screen, 48 h (100 = growth as untreated, 0 = no growth, -100 = all killed)
Holding throughout (conditions): 10 µM unless noted

The panel holds about 83,000 compounds, 20% with a hit somewhere; the sample as a whole holds those more often.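 In brief: 96-well plates, 48 h treatment, single concentration, percent growth endpoint.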 Values without a mark were called inactive. Active and inactive are the calls of the source. The calls were made as follows: active = growth percent below 10; inactive = the rest.

For `O=C(O)/C(=C/c1ccc(O)cc1)c1ccccc1`, the growth was 95.5% with RPMI-8226 leukemia; 95.7% with OVCAR-8 ovarian; 84.4% in the test with OVCAR-5 ovarian; 98.7% in the test with OVCAR-4 ovarian; 112% in the test with SK-OV-3 ovarian; 99% with IGROV1 ovarian. For the same compound, the growth with OVCAR-3 ovarian was 103%; in the test with NCI/ADR-RES ovarian, 94.6%; with T-47D breast it was 94.6%; in the test on BT-549 breast, 95.5%; in the test on MDA-MB-435 melanoma, 109%; in the test on SW-620 colon, 105%. In addition, the growth was 98% with MCF7 breast, 92.7% in the test with HCT-116 colon and 107% in the test with KM12 colon.

In the case of `CCC(CC)C(=O)OC(C)COc1ccc(C(C)(C)C)cc1` (centres undefined), the growth with SR leukemia is 98.2%; in the test on OVCAR-8 ovarian it was 86.2%; in the test on OVCAR-5 ovarian, 100%; in the test on SK-OV-3 ovarian, 102%; in the test on IGROV1 ovarian, 112%; with OVCAR-3 ovarian it was 107%. Besides, the growth is 110% with HS 578T breast; 109% with NCI/ADR-RES ovarian; 113% in the test with T-47D breast; 109% in the test on BT-549 breast; 105% with MDA-MB-435 melanoma; 106% in the test with SW-620 colon. Also, the growth in the test with MCF7 breast was 101%; in the test with HCT-116 colon, 90.7%; in the test on HCC-2998 colon, 101%; with KM12 colon, 102%.

Take `Cn1cccc1/C=C1/SC(=S)N(CCc2ccc(O)cc2)C1=O`: the growth in the test on SR leukemia is 24.1%; in the test on OVCAR-8 ovarian, 67.1%; in the test on OVCAR-5 ovarian it was 95.9%; in the test with OVCAR-4 ovarian it was 89.4%; in the test on IGROV1 ovarian it was 45.7%; in the test with OVCAR-3 ovarian it was 39.4%. For the same compound, the growth with HS 578T breast was 67.7%; with NCI/ADR-RES ovarian, 16.3%; in the test with T-47D breast, 42%; in the test on BT-549 breast, 41.4%; in the test on MDA-MB-435 melanoma, -27.9% (active); in the test with SW-620 colon it was 31.6%. Besides, the growth in the test with MCF7 breast was 33.8%; in the test on HCT-116 colon, 21.4%; in the test on HCC-2998 colon it was 77.4%; with KM12 colon it was 40.5%.

For the compound `CC(C)(C)CC(C)(C)c1ccc(OCCOCC[N+](C)(C)CC(=O)[O-])cc1`, the growth with SR leukemia was 94.8%; in the test on OVCAR-8 ovarian, 105%; in the test with OVCAR-5 ovarian it was 102%; in the test on SK-OV-3 ovarian, 109%; with IGROV1 ovarian, 100%; in the test with OVCAR-3 ovarian, 113%. Further, the growth in the test on HS 578T breast was 114%; in the test on NCI/ADR-RES ovarian it was 111%; with T-47D breast, 103%; with BT-549 breast, 125%; with SW-620 colon, 101%; with MCF7 breast, 105%. The values for the growth in the test with HCT-116 colon, in the test on HCC-2998 colon and in the test with KM12 colon were 107%, 108% and 112%, respectively.

On to `O=c1[nH]c(=S)[nH]c2nc[nH]c12`, for which the growth in the test on RPMI-8226 leukemia was 99.2%; in the test with OVCAR-8 ovarian, 95.2%; with OVCAR-5 ovarian, 90.5%; in the test with OVCAR-4 ovarian it was 107%; in the test with SK-OV-3 ovarian, 112%; with IGROV1 ovarian, 105%. The growth was 115% in the test with OVCAR-3 ovarian; 95.1% in the test on NCI/ADR-RES ovarian; 105% with T-47D breast; 109% in the test with BT-549 breast; 110% in the test on MDA-MB-435 melanoma; 99.2% in the test on SW-620 colon. Further, the growth with MCF7 breast is 97.4%; in the test with HCT-116 colon, 93.9%; in the test with HCC-2998 colon, 99.7%; with KM12 colon it was 106%.

As to `CCSc1ncnc2c1ncn2C1OC(CO)C(O)C1O` (centres undefined), the growth with RPMI-8226 leukemia is 38.5%; in the test on OVCAR-8 ovarian, 29.5%; in the test with OVCAR-5 ovarian it was 29.5%; with OVCAR-4 ovarian, 46.1%; in the test with SK-OV-3 ovarian, 41.3%; in the test with IGROV1 ovarian it was 2.14% (active). For the same compound, the growth was 23.4% in the test on OVCAR-3 ovarian; 25.4% in the test on NCI/ADR-RES ovarian; 29.1% in the test on T-47D breast; 49% with BT-549 breast; 24% with MDA-MB-435 melanoma; 28.4% with SW-620 colon. In addition, the growth is 19.2% in the test with MCF7 breast, 12% in the test with HCT-116 colon, 8.16% (active) in the test on HCC-2998 colon and 11.8% in the test with KM12 colon.

Turning to `CCCCC/C(=C\c1ccccc1)C1OC(C)C(C)O1` (centres undefined), the growth in the test with SR leukemia is 99.4%; in the test on OVCAR-8 ovarian it was 96.3%; with OVCAR-5 ovarian, 93.7%; in the test with SK-OV-3 ovarian, 96.7%; with IGROV1 ovarian, 112%; with OVCAR-3 ovarian, 101%. Moreover, the growth with HS 578T breast is 110%; with T-47D breast, 94.4%; in the test with BT-549 breast it was 95.7%; in the test with MDA-MB-435 melanoma, 105%; with SW-620 colon, 103%; with MCF7 breast, 102%. Further, the growth with HCT-116 colon is 81.7%; in the test on HCC-2998 colon, 102%; in the test with KM12 colon it was 98.8%.

In the case of `CCCC1CCCCN1C(=O)OCC(C)C` (centres undefined), the growth is 108% in the test on RPMI-8226 leukemia; 105% in the test on OVCAR-8 ovarian; 102% in the test on OVCAR-5 ovarian; 113% with OVCAR-4 ovarian; 110% in the test with SK-OV-3 ovarian; 101% with IGROV1 ovarian. Further, the growth with OVCAR-3 ovarian was 112%; with HS 578T breast it was 102%; with NCI/ADR-RES ovarian, 137%; in the test with T-47D breast, 104%; in the test with BT-549 breast it was 114%; in the test with MDA-MB-435 melanoma it was 100%. The growth is 98.4% in the test with SW-620 colon; 100% in the test on MCF7 breast; 103% with HCT-116 colon; 125% with HCC-2998 colon; 105% in the test with KM12 colon.

On to `CCCCCCCN(CCCCCCC)C(=N)c1ccnc2ccccc12`, for which the growth was -44.5% (active) with SR leukemia; -40.8% (active) with OVCAR-8 ovarian; 34.7% in the test on OVCAR-5 ovarian; 5.2% (active) in the test with OVCAR-4 ovarian; 4.57% (active) in the test with IGROV1 ovarian; -41.8% (active) in the test with OVCAR-3 ovarian. The growth in the test on HS 578T breast is -43.6% (active); in the test with NCI/ADR-RES ovarian, -52.5% (active); in the test on T-47D breast it was -39.9% (active); with BT-549 breast, 56%; in the test on MDA-MB-435 melanoma it was -88.5% (active); in the test on SW-620 colon, -75.9% (active). Moreover, the growth is -62.2% (active) with MCF7 breast, -83.7% (active) with HCT-116 colon, -87% (active) in the test on HCC-2998 colon and -16.8% (active) in the test on KM12 colon.

Regarding `COc1ccc(OCC(CO)N2CCN(c3ccccc3)CC2)cc1` (centres undefined), the growth was 131% in the test on RPMI-8226 leukemia; 93.6% in the test on OVCAR-8 ovarian; 103% in the test with OVCAR-5 ovarian; 92.4% with OVCAR-4 ovarian; 106% in the test with SK-OV-3 ovarian; 112% in the test on IGROV1 ovarian. In addition, the growth in the test on OVCAR-3 ovarian is 102%; in the test with HS 578T breast it was 96.6%; in the test on NCI/ADR-RES ovarian, 99.9%; with T-47D breast, 101%; in the test with BT-549 breast it was 97.5%; in the test on MDA-MB-435 melanoma, 108%. In addition, the growth in the test on SW-620 colon was 110%; with MCF7 breast, 83.4%; in the test with HCT-116 colon, 95.7%; in the test on HCC-2998 colon it was 99.7%; in the test on KM12 colon it was 105%.

These data come from PubChem BioAssay (NCI).
